# According to PubChem BioAssay AID624404 (Broad Institute, 2012):
# Out of some 1,800 compounds screened, about 710 (39%) were called active. Not shown: some 28% with an inconclusive outcome.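 Rule for the calls: active = luciferase signal rise whose fitted curve crosses a set activity limit at or below the top valid tested dose; inconclusive = flat fit with 30 to 70% rise, or poor fit; inactive = signal falling, flat within 30%, or crossing above top dose.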 A selection follows. Measured potencies and affinities stand elsewhere.
# Assay: luciferase activators in glycosylation-insensitive reporter cells, dose response, counter-screen for N-linked glycosylation inhibitor project, D54 LucT cells, luminescence, cherry pick (AID 624404);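 note: 0% = median neutral control signal and 100% = twice that signal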
# Details: D54 LucT luciferase reporter counterscreen, 24 h; series mostly up to 19.5 µM; activity increase (luciferase signal): at the top concentration
row,Structure (SMILES),activity increase (luciferase signal)
1,COc1cc2c(cc1OC)C(C)N(C(=O)Nc1ccccc1)CC2 (stereo not given),55.9% (inactive)
2,COc1ccc(C(=O)/C=C/Sc2nc3ccccc3o2)cc1,40.7% (inactive)
3,COc1cc(/C=N/Nc2nc3c(c(=O)n(C)c(=O)n3C)n2Cc2ccccc2)ccc1OC(=O)c1ccco1,-6.13% (inactive)
4,COc1ccc(CCn2c(Br)nc3c2c(=O)[nH]c(=O)n3C)cc1,57.4% (inactive)
5,COc1cc(C2CC(=O)N(c3ccc(C)cc3)C(=O)C2)cc(OC)c1OC,12.2% (inactive)
6,CC(C)c1ccc(NC(=O)CN2C(=O)NC3(CCCCCCC3)C2=O)cc1,72.3% (inactive)
7,CCN(CC)S(=O)(=O)c1cccc(NC(=O)CN2C(=O)NC3(CCC(C)CC3)C2=O)c1 (stereo not given),8.57% (inactive)
8,NC(=O)c1ccc2c(=O)n3c(-c4cc(Cl)c(N)c(Cl)c4)csc3nc2c1,15.3% (inactive)
9,OCC1OC(n2cnc3c(=S)nc[nH]c32)CC1O (stereo not given),6.1% (inactive)
10,Cc1cccn2c(=O)c3cc(C(=O)NC4CCCC4)c(=N)n(CC4CCCO4)c3nc12 (stereo not given),-16.3% (inactive)
11,Cc1cccn2c(=O)c3cc(C(=O)NC4CCCC4)n(C)c3nc12,32.5% (inactive)
12,Cc1cccn2c(=O)c3cc(C(=O)NC4CCCC4)c(=N)n(CCc4ccccc4)c3nc12,-47.6% (inactive)
13,Cc1cccn2c(=O)c3cc(C(=O)N4CCCCC4)sc3nc12,51.5% (inactive)
14,CCN(CC)CCOc1ccc2c(c1)C(=NNC(=O)c1ccccn1)c1cc(OCCN(CC)CC)ccc1-2,-83.9% (inactive)
15,CC(C)Oc1ccc(C(=O)/C=C2/C(=O)Nc3ccccc32)cc1,19.1% (inactive)
16,CCc1ccc(NC(=O)Cn2c(=O)n(CCC(=O)NC3CCN(Cc4ccccc4)CC3)c(=O)c3ccccc32)cc1,-6.28% (inactive)
17,O=C(CCl)Nc1ccc(Sc2ccc(NC(=O)CCl)cc2)cc1,-72.8% (inactive)
18,Cc1[nH][nH]c(=O)c1C(c1ccc(-c2cccc(Cl)c2)o1)c1c(C)[nH][nH]c1=O,32.4% (inactive)
19,Cc1[nH][nH]c(=O)c1C(c1ccc(-c2ccc(F)cc2)o1)c1c(C)[nH][nH]c1=O,31.7% (inactive)
20,CC1(C(=O)Nc2ccc3c(c2)OCO3)Cc2c(-c3ccc4c(c3)OCO4)ccnc2O1 (stereo not given),15.3% (inactive)
21,CC1(C(=O)Nc2ccc(Cl)cc2)Cc2c(-c3ccc4c(c3)OCO4)ccnc2O1 (stereo not given),27.1% (inactive)
22,CCOC(=O)c1cc2c(ccn2C)n1CC(=O)N1CCN(c2ccccc2)CC1,20.9% (inactive)
23,FC(F)(F)c1cccc(Sc2nc(-c3ccccc3)nnc2C(F)(F)F)c1,-9.88% (inactive)
24,Nc1nonc1-c1nc2ccccc2n1CC(=O)N/N=C\c1ccc(-c2ccc(Cl)cc2)o1,13.8% (inactive)
25,COc1ccc(C(=O)/C=C/c2ccc(OC(=O)c3cc(OC)c(OC)c(OC)c3)cc2)cc1,20.6% (inactive)

row,Structure (SMILES),activity increase (luciferase signal)
1,COc1ccc(CCn2c(=N)c(S(=O)(=O)c3ccc(C)cc3)cc3c(=O)n4ccccc4nc32)cc1,255% (inactive)
2,N=c1c(C(=O)NCc2ccco2)cc2c(=O)n3ccccc3nc2n1CCc1ccccc1,-10% (inactive)
3,Cc1ccc2nc3c(cc(C(N)=S)c(=N)n3CCCOC(C)C)c(=O)n2c1,17.8% (inactive)
4,CCOc1cc(/C=C/C(=O)c2ccc(C)cc2)ccc1OCC(=O)N(C)C,47.5% (inactive)
5,O=C(Nc1cccc(-n2cnnn2)c1)c1cc(Cl)ccc1Cl,19.6% (inactive)
6,c1ccc(CN2CCC(Nc3nc(-c4cccnc4)nc4ccccc34)CC2)cc1,-28.2% (inactive)
7,Cn1nc(-c2ccc(N3CCOCC3)c(NS(=O)(=O)c3ccccc3)c2)c2ccccc2c1=O,31.8% (inactive)
8,CCc1ccc(N2CC(C(=O)Nc3ccccc3N3CCCC3)CC2=O)cc1 (stereo not given),18.3% (inactive)
9,COc1ccc(N2CC(C(=O)Nc3cc(C(F)(F)F)ccc3N3CCCC3)CC2=O)c(OC)c1 (stereo not given),11.6% (inactive)
10,COc1ccc2nc3n(c(=O)c2c1)-c1cc2ccccc2cc1C(=O)NC3Cc1ccccc1 (stereo not given),-29.2% (inactive)
11,COc1cccc(/C=N/NC(=O)c2[nH]nc3c2CCc2ccccc2-3)c1,19.5% (inactive)
12,Cc1ccc(C(c2cc(Cl)c3cccnc3c2O)N2CCN(C)CC2)cc1 (stereo not given),-2.86% (inactive)
13,Cc1nc2c3cc(F)ccc3n(CCN3CCCCC3)c2s1,14.4% (inactive)
14,COc1ccc(F)cc1C1=CC(=O)C[C@H](c2ccc3c(c2)OCO3)C1,32.4% (inactive)
15,CN1C/C(=C\c2ccc(N3CCOCC3)cc2)C(=O)/C(=C/c2ccc(N3CCOCC3)cc2)C1,-37.8% (inactive)
16,COc1cc(-c2nc(-c3ccccc3)c(-c3cccs3)[nH]2)cc(OC)c1O,26.6% (inactive)
17,Cc1noc(C)c1COc1ccccc1C(=O)N1CCN(c2cccc(C(F)(F)F)c2)CC1,25.9% (inactive)
18,CN(C)c1ccc(/C=C/c2cc[n+](C)c3ccccc23)cc1,-17.1% (inactive)
19,COc1ccc(C2C(C(=O)Nc3cc(OC)c(OC)c(OC)c3)c3ccccc3C(=O)N2C)cc1 (stereo not given),-0.8% (inactive)
20,Cn1cc(/C=N/n2cnc3scc(-c4ccc(Cl)cc4)c3c2=O)c2ccccc21,-4.96% (inactive)
21,Cc1[nH][nH]c(=O)c1C(c1ccc(-c2ccc(Cl)c(Cl)c2)o1)c1c(C)[nH][nH]c1=O,11% (inactive)
22,Cc1ccccc1OCC(O)CN1CCN(CCN2C(=O)c3cccc4cccc(c34)C2=O)CC1 (stereo not given),-2.69% (inactive)
23,COc1cccc(OCC(O)CN2CCN(CCN3C(=O)c4cccc5cccc(c45)C3=O)CC2)c1 (stereo not given),1.12% (inactive)
24,CC(C)CCN(C(=O)Cc1ccc(Cl)c(Cl)c1)c1c(N)n(Cc2ccccc2)c(=O)[nH]c1=O,6.92% (inactive)
25,CCN(CC)c1ccc(/C=C/c2cccc[n+]2C)c(OC)c1,-53.2% (inactive)

row,Structure (SMILES),activity increase (luciferase signal)
1,O=C(Cn1cnc2c(NCc3ccccc3)ncnc21)NCc1ccccc1,38.4% (inactive)
2,COc1ccc(Nc2nc(N3CCCC3)nc3ccccc23)c(OC)c1,-0.901% (inactive)
3,CC(=O)c1ccc(Nc2c3c(nc4ccccc24)CCCC3)cc1,32.1% (inactive)
4,CCOc1ccccc1C1CC(=O)Nc2cc3c(cc21)OCO3 (stereo not given),35.4% (inactive)
5,Cc1ccc(C)c(N2CCN(c3cnn(-c4nc5ccccc5s4)c(=O)c3Cl)CC2)c1,36.1% (inactive)
6,CC(C)(C)c1ccc(C(=O)O/N=C(\N)Cc2cccs2)cc1,40.3% (inactive)
7,O=C(CCl)Nc1cn(-c2ccccc2)nc1-c1ccc(F)cc1,-69.3% (inactive)
8,CC1=CC(C)[C@H](/C=N/n2c(=O)[nH]c3c([nH]c4ccc(Br)cc43)c2=O)C(C)C1 (stereo not given in full),9.8% (inactive)
9,COc1ccc(-c2nn(C)c(=O)c3ccccc23)cc1NS(C)(=O)=O,57.1% (inactive)
10,CC=Cc1cc2c(c(=O)o1)C(=O)C(O)C(C)O2 (stereo not given),40.1% (inactive)
11,Cc1ccc(OCCOC(=O)c2c(-c3ccccc3)noc2C)cc1,13.6% (inactive)
12,Cc1noc(C)c1COc1ccc(C(=O)NNC(=O)c2ccccc2F)cc1,70.6% (inactive)
13,N#CCC(CNc1ncc(C(F)(F)F)cc1Cl)OC(=O)c1ccc(Cl)cc1Cl (stereo not given),13.4% (inactive)
14,C/C(=N/NC(=O)c1cccs1)c1ccc(NC(=O)COc2ccc(Cl)cc2Cl)cc1,13.5% (inactive)
15,CCOc1ccc(Br)cc1C1=NN(C(C)=O)C(c2ccc([N+](=O)[O-])s2)O1 (stereo not given),30% (inactive)
16,O=C(Nc1cccc(F)c1)c1cc(S(=O)(=O)N2CCOCC2)ccc1N1CCCC1,5.41% (inactive)
17,CN(C)S(=O)(=O)c1ccc(N2CCCC2)c(C(=O)Nc2ccccc2)c1,4.45% (inactive)
18,COc1ccc(S(=O)(=O)Nc2cc3c(cc2C(C)=O)OCO3)cc1,40.6% (inactive)
19,CN(C)S(=O)(=O)c1ccc(N2CCCC2)c(C(=O)Nc2cccc(F)c2)c1,17.2% (inactive)
20,CC1=C(n2ccnc2)CCC1=O,20.5% (inactive)
21,O=C1CC(c2ccccc2F)c2cc3c(cc2N1)CCC3 (stereo not given),32.1% (inactive)
22,CC(C)(C)c1nnc2sc(SCC(=O)c3ccc4c(c3)OCCO4)nn2c1=O,-0.962% (inactive)
23,CN(C)CCc1cc2c(c3c1ccc1ccccc13)OCO2,-9.59% (inactive)
24,COc1ccccc1C1CC(=O)Nc2cc3c(cc21)OCCO3 (stereo not given),7.01% (inactive)
25,COC(=O)c1sc(N)c(C(=O)OC)c1COC(=O)c1c(C)noc1C,41.7% (inactive)

row,Structure (SMILES),activity increase (luciferase signal)
1,Cc1[nH]c2ccc(C(=O)OC(C)C(=O)NCc3ccccc3)cc2c1C (stereo not given),20.7% (inactive)
2,COc1cccc(-c2nc(N3CCN(C)CC3)c3ccccc3n2)c1O,30.5% (inactive)
3,O=C(CNc1cccc2ccccc12)N/N=C/C(Br)=C/c1ccccc1,33.3% (inactive)
4,O=C(N/N=C/C(Br)=C/c1ccccc1)c1cc(-c2ccco2)[nH]n1,31.3% (inactive)
5,Cc1nc2c3cc(F)ccc3n(Cc3ccc(F)cc3)c2s1,23.6% (inactive)
6,CCCn1nc(C(=O)N2CC(=O)Nc3ccccc32)c2ccccc2c1=O,30.2% (inactive)
7,CCOc1ccc2nc(NCCNC(=O)Nc3cccc(C)c3)c(C#N)cc2c1,12.9% (inactive)
8,COc1ccc2nc(SCC(=O)NC3CCCC3)c(C)cc2c1,34.9% (inactive)
9,OCCNc1c2ccccc2nc2ccccc12,-24% (inactive)
10,Cc1cc(/C=C2\Sc3ccccc3N2C)cc(C)[n+]1CC1CCCO1 (stereo not given),-30.6% (inactive)
11,CC[C@H](C)[C@H](NC(=O)c1ccc(Cl)cc1)C(=O)OCC(=O)c1ccc2c(c1)NC(=O)CO2,-25.4% (inactive)
12,CC(C)CC(NC(=O)c1ccc(Cl)cc1)C(=O)OCC(=O)c1ccc2c(c1)NC(=O)CO2 (stereo not given),19.6% (inactive)
13,O=C(/C=C/c1cccnc1)c1ccc(F)c(F)c1,12.5% (inactive)
14,COc1ccc(C(=O)C=Cc2ccc(OCc3ccccc3)c(OC)c2)cc1OC,45.9% (inactive)
15,C=CCn1cccc(/C=C/C(=O)c2ccc(C(C)(C)C)cc2)c1=S,-49.2% (inactive)
16,CNc1ccc(Br)cc(C(=O)/C=C/c2ccc(Cl)cc2Cl)c1=O,11.2% (inactive)
17,Cc1ccc(-c2nn(-c3ccccc3)cc2NC(=O)CCl)cc1,-50% (inactive)
18,Cc1ccc(C(=O)CSc2nn3c(=O)c(C(C)(C)C)nnc3s2)cc1,23.5% (inactive)
19,COc1ccccc1-c1cc(NC=O)c2ncc(-c3cccc(C(C)=O)c3)n2c1,-15.7% (inactive)
20,COc1ccc(F)cc1-c1cc(NC(C)=O)c2ncc(-c3cc(OC)c(OC)c(OC)c3)n2c1,-10.8% (inactive)
21,CN(C)C(=O)c1cccc(-c2cnc3c(NC=O)cc(-c4ccccc4Cl)cn23)c1,51.8% (inactive)
22,Nc1ccc(-c2cc(NC=O)c3ncc(-c4cccc(C(F)(F)F)c4)n3c2)cn1,7.33% (inactive)
23,CCOc1cc(S(=O)(=O)NCc2ccc(OC)cc2)c(OCC)cc1-n1cnnn1,29% (inactive)
24,Oc1ccc(N=Nc2ccccc2)o1,15.2% (inactive)
25,O=C(Nc1cccc(C(F)(F)F)c1)c1sc(Cl)nc1C(F)(F)F,-21.3% (inactive)
